KB-V1 MDR tox: KB-V1 MDR subline cytotoxicity. KB-V1 MDR cells viability, CellTiter-Glo, 72 h. Potency, µM (titrated, usually from 46.1 µM), hits mostly cytotoxic. 3.4% of 400,000 active. AID 1347076; further: on the % scale 0 is the no-effect control and ±100 the full control effect; nearly all actives have a fitted effect of over 60% in size
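Compound-treated KB-V1 multidrug-resistant cells, 72 h, 37 degrees C; viability by CellTiter-Glo. Fitted qHTS curves give the values.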
SW480 rerep: inducers of DNA re-replication in SW480 colon cancer cells | SW480 DNA re-replication, Hoechst DNA content imaging, 48 h | Potency, µM (titrated, usually from 46.1 µM), for the others: top-dose re-replication activation, usual class: activators | 1.8% of 340,000 active | AID 624297; further: % of control where 0% means no effect; nearly all actives have a fitted effect of over 55% in size
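Image-based read-out: total Hoechst fluorescence of nuclei (405 nm excitation, 500-530 nm emission), with hits raising the fraction of high-intensity nuclei. SW480 colon cells incubated 48 hr with compounds at 37 C.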
MCF10A rerep: inducers of DNA re-replication in MCF 10A breast cells | 2.9% of 350,000 active | Potency, µM (doses to about 46.1 µM), for the others: top-dose activity, positive = re-replication, actives largely listed as activators | MCF 10A DNA re-replication, Hoechst nuclear intensity, 48 h | AID 624296; further: % of control where 0% means no effect; nearly all actives have a fitted effect of over 50% in size
KB-3-1 cytotox: KB-3-1 parental cell cytotoxicity; KB-3-1 viability, CellTiter-Glo ATP luminescence, 72 h; Potency, µM (series often up to 46.1 µM), usual class: cytotoxic; 1.4% of 400,000 active; AID 1347075; further: on the % scale 0 is the no-effect control and ±100 the full control effect; nearly all actives have a fitted effect of over 60% in size
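Using CellTiter-Glo luminescence, growth of non-resistant KB-3-1 adenocarcinoma cells is assessed 72 h after pin-tool compound addition at 37 °C. Normalized responses across the concentration series yield fitted curves.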
ELG1 DNA repair: ELG1-dependent DNA repair inhibition | HEK293T ELG1-luciferase reporter, luminescence, 16 h; DNA damage induced by 5-fluorouridine | Potency, µM (titrated, usually from 46.1 µM), for the others: at the highest dose activity change, negative = inhibition, usual class: inhibitors | 2.3% of 330,000 active; further: on the % scale 0 is the no-effect control and ±100 the full control effect; nearly all actives have a fitted effect of over 55% in size
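HEK293T cells expressing luciferase-tagged ELG1 (2,000/well) received 5-Fluorouridine plus compound or DMSO for 16 hr at 37 °C. Luciferase was read by ONE-Glo luminescence after 30 min at room temperature.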
Active calls of the source: *; i = inactive; ? = inconclusive; . = no result shown; [ ] = dose if it differs, or a comment. Compounds with a hit are over-represented: about 8.1% of the library has one in this group of screens. The call rests on the fitted dose curve; in most records, active means well fitted curve in the direction sought with a large enough effect; inconclusive means small, poorly fitted or top-dose-only effect, or another doubt; inactive means no such curve, though single readings can be large; an effect the other way counts as inactive or inconclusive. Potency means the concentration at half of the fitted maximal effect.

SMILES | KB-V1 MDR tox | SW480 rerep | MCF10A rerep | KB-3-1 cytotox | ELG1 DNA repair
CCC(C)(C)n1nnnc1C(C(C)C)N(CCN1CCOCC1)Cc1cc2cccc(C)c2[nH]c1=O (stereo not given) | 15µM* | 3% | 4% | i | -20%
COc1ccc(-n2c(-c3ccccc3)cc3c2CCCC3=O)cc1 | 12µM* | 3% | ? | ? | 4%
CCCc1cc(C(=O)Nc2cccc(-c3nn[nH]n3)c2)sc1C | i | . | . | i | .
OC(c1ccccc1)(c1nc(-c2cc3ccccc3o2)cs1)C(F)(F)F (stereo not given) | ? | . | . | 23µM* | .
CCOC(=O)C1CCCN(C(=O)c2cc(C)n(C(C)(C)C)n2)CC1 (stereo not given) | i | . | . | i | .
COc1cc(C2CC(=O)N(Cc3cccc(F)c3)c3ccccc3S2)cc(OC)c1OC (stereo not given) | 16µM* | . | . | ? | .
Oc1ccc(Br)cc1/C=N/N1CCCCC1 | i | -14% | 12% | i | ?
Cc1ccc2c(C(=O)CNc3nc(C)c(C)s3)c(C)[nH]c2c1 | i | . | . | i | .
Cc1ccc(NCc2nnc(SCC(=O)N3c4ccccc4Sc4ccccc43)o2)c(C)c1 | 6.5µM* | -127% | -1% | i | -3%
COc1ccc(CCNC(=O)c2nn(C)c3c2CS(=O)(=O)c2ccccc2-3)c(OC)c1 | i | -4% | ? | i | 23µM*
O=Cc1c[nH]c2ccc(S(=O)(=O)N3CCCCC3)cc12 | i | . | . | i | .
O=C(NCc1ccc(F)cc1)N1[C@H]2CC[C@@H]1C=C(c1ccc(F)cc1OCc1ccccc1)C2 | i | . | . | i | .
O=C(c1cccc([N+](=O)[O-])c1)N1CCN(c2cccc(Cl)c2)CC1 | 5.8µM* | ? | 16µM* | 18µM* | ?
O=C(CNCc1ccccc1Cl)Nc1ccccc1N1CCCCC1 | i | -2% | ? | i | ?
CCOCC(=O)N1CCN(c2ccc([N+](=O)[O-])cc2)CC1 | 18µM* | -1% | 3% | i | -9%
CC1(C)CC(=O)C=C(c2ccccc2-c2ccc(S(C)(=O)=O)cc2)C1=O | i | . | . | i | .
COc1ccc(-n2c(CNc3ccc(C)cc3)nnc2SCc2ccccc2)cc1 | ? | -11% | ? | i | ?
Cc1cccc(C)c1NC(=O)CSc1nc2ccccc2c(=O)[nH]1 | 16µM* | -1% | 5% | i | 3%
CNC(=O)c1cccc(NC(=O)C(C)c2ccc3cc(OC)ccc3c2)c1 (stereo not given) | ? | -8% | -1% | i | 0%
Cc1ccc(NC(=O)COc2cccc3c2OC(C)(C)C3)c(O)c1 | 18µM* | -4% | 19% | i | -1%
COC(=O)c1cc(NC(=O)COC(=O)CN2C(=O)C3CC=CCC3C2=O)cc(C(=O)OC)c1 (stereo not given) | i | 0% | 9% | i | 6%
CN(C)S(=O)(=O)c1ccc(NC(=O)/C=C/c2ccccc2Cl)cc1 | 15µM* | 16% | ? | i | -11%
COc1ccc(C(=Cc2cc(OC)c(OC)cc2[N+](=O)[O-])C(=O)O)cc1 | i | -8% | 0% | i | .
CCCC1=NN2C(=N)/C(=C\c3cc(C)n(-c4cc(C)cc(C)c4)c3C)C(=O)N=C2S1 | ? | 1% | 21µM* | i | -3%
CCN(CC(=O)Nc1cc(Cl)ccc1C)C(=O)CCS(=O)(=O)c1ccc(Cl)cc1 | ? | 0% | 6% | i | -15%
COc1ccc(-c2nn(C)c3sc(C(=O)N4CCN(c5cccc(C)c5C)CC4)cc23)cc1OC | i | . | . | i | .
Cc1cccn2c(=O)c3cc(C(=O)NC4CCCCC4C)n(C)c3nc12 (stereo not given) | i | 21µM* | 15µM* | i | 0%

From PubChem BioAssay
